# PubChem BioAssay (EPA / NIEHS)
# Inconclusive results are not listed. Activity calls are given as the source filed them. How the source made its calls, unless noted: active means hit-call score of the fitted dose curve at least 0.9, where 1 is the maximum; inactive means score below 0.9.
# Read-out: not listed separately
# Assay: BSK_SAg_Proliferation: Cell Proliferation Assessment in the BioMAP Diversity Plus: SAg Assay (AID 2283095);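 further: relative cell number as total protein by SRB absorbance in sub-confluent culture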
# Settings: primary human HUVEC with PBMC
# Procedure, shortened: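 Relative cell number in the endothelial cell/PBMC co-culture was quantified at 96 h by SRB staining (0.1% SRB, 10% TCA fixation, read at 560 nm). Curves were fitted in both directions relative to DMSO baseline.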
SMILES,outcome,AC50
COCc1cnc(C2=NC(C)(C(C)C)C(=O)N2)c(C(=O)O)c1 (centres undefined),inactive,–
N#Cc1c[nH]cc1-c1cccc2c1OC(F)(F)O2,–,20 µM (active)
CCCCOCN(C(=O)CCl)c1c(CC)cccc1CC,–,22.2 µM (active)
Cc1cnc(C2=NC(C)(C(C)C)C(=O)N2)c(C(=O)O)c1 (centres undefined),inactive,–
COC(=O)NS(=O)(=O)c1ccc(N)cc1,inactive,–
CCCC(=NOCC)C1=C(O)CC(CC(C)SCC)CC1=O (centres undefined),inactive,–
COCC(=O)N(c1c(C)cccc1C)C(C)C(=O)OC (centres undefined),inactive,–
N#Cc1c(Cl)cccc1Cl,inactive,–
Clc1cccc(C(Cl)(Cl)Cl)n1,inactive,–
Nc1c(Cl)c(F)nc(OCC(=O)O)c1Cl,inactive,–
CCCCC(C#N)(Cn1cncn1)c1ccc(Cl)cc1 (centres undefined),inactive,–
CCOP(=S)(OCC)Oc1nc(Cl)n(C(C)C)n1,inactive,–
CCSC(=O)N1CCCCCC1,inactive,–
CC1(C)CCC(=Cc2ccc(Cl)cc2)C1(O)Cn1cncn1 (centres undefined),inactive,–
Cc1cc(C)nc(Nc2ccccc2)n1,inactive,–
CCNC(=O)NC(=O)C(C#N)=NOC,inactive,–
CNC(=O)N(C)c1nnc(C(C)(C)C)s1,inactive,–
CS(=O)(=O)c1ccc(C(=O)C2C(=O)CCCC2=O)c([N+](=O)[O-])c1,inactive,–

SMILES,outcome,AC50
CCOP(=O)(OCC)Oc1nc(Cl)c(Cl)cc1Cl,–,17.1 µM (active)
CC1(C)C(C=C(Cl)Cl)C1C(=O)OC(C#N)c1cccc(Oc2ccccc2)c1 (centres undefined),–,29.4 µM (active)
CC(C)N1C(=O)c2ccccc2NS1(=O)=O,inactive,–
N#CN=C1SCCN1Cc1ccc(Cl)nc1,inactive,–
COc1cc(OC)nc(NC(=O)NS(=O)(=O)c2ncccc2OCC(F)(F)F)n1,inactive,–
O=C(O)c1c(Cl)ccc2cc(Cl)cnc12,inactive,–
CC(C)Nc1nc(Cl)nc(NC(C)C)n1,inactive,–
CN/C(=N\[N+](=O)[O-])NCc1cnc(Cl)s1,inactive,–
O=c1n(Cl)c(=O)n(Cl)c(=O)n1Cl,inactive,–
CC(C)NC(=O)N1CC(=O)N(c2cc(Cl)cc(Cl)c2)C1=O,inactive,–
CCN(CC)c1nc(C)cc(OP(=S)(OC)OC)n1,–,37 µM (active)
COc1cc(Cl)c(OC)cc1Cl,inactive,–
Clc1nc(Cl)nc(Nc2ccccc2Cl)n1,inactive,–
COP(=S)(OC)Oc1ccc([N+](=O)[O-])c(C)c1,–,24.9 µM (active)
CC(C)Oc1cccc(NC(=O)c2ccccc2C(F)(F)F)c1,inactive,–
CO/N=C(/C1=NOCCO1)c1ccccc1Oc1ncnc(Oc2ccccc2Cl)c1F,–,15.8 µM (active)
C=C(C)CN(CC)c1c([N+](=O)[O-])cc(C(F)(F)F)cc1[N+](=O)[O-],–,28.8 µM (active)
CCNP(=S)(OC)O/C(C)=C/C(=O)OC(C)C (centres undefined),inactive,–

# Read-out: not listed separately
# Assay: BSK_SAg_SRB: Viability Assessment in the BioMAP Diversity Plus: SAg Assay (AID 2283096);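 further: cells read one day after compound addition; hits may be either gain or loss of signal compared with DMSO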
# Settings: primary human HUVEC with PBMC
# Procedure, shortened: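 This overt-cytotoxicity endpoint quantifies protein in human endothelial/PBMC co-cultures at 24 h using SRB absorbance (560 nm) after trichloroacetic acid fixation. Values reflect signal change from the DMSO negative control, fitted bidirectionally.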
SMILES,outcome,AC50
COCc1cnc(C2=NC(C)(C(C)C)C(=O)N2)c(C(=O)O)c1 (centres undefined),inactive,–
N#Cc1c[nH]cc1-c1cccc2c1OC(F)(F)O2,–,13.1 µM (active)
CCCC(=NOCC)C1=C(O)CC(CC(C)SCC)CC1=O (centres undefined),inactive,–
N#Cc1c(Cl)cccc1Cl,inactive,–
Clc1cccc(C(Cl)(Cl)Cl)n1,inactive,–
Cc1cc(C)nc(Nc2ccccc2)n1,inactive,–
CCOP(=O)(OCC)Oc1nc(Cl)c(Cl)cc1Cl,–,20 µM (active)
CC1(C)C(C=C(Cl)Cl)C1C(=O)OC(C#N)c1cccc(Oc2ccccc2)c1 (centres undefined),–,6.38 µM (active)
CC(C)N1C(=O)c2ccccc2NS1(=O)=O,inactive,–
O=C(O)c1c(Cl)ccc2cc(Cl)cnc12,inactive,–
CC(C)Nc1nc(Cl)nc(NC(C)C)n1,inactive,–
CC(C)NC(=O)N1CC(=O)N(c2cc(Cl)cc(Cl)c2)C1=O,inactive,–
COc1cc(Cl)c(OC)cc1Cl,inactive,–
Clc1nc(Cl)nc(Nc2ccccc2Cl)n1,inactive,–
CC(C)Oc1cccc(NC(=O)c2ccccc2C(F)(F)F)c1,–,15.1 µM (active)

# Biological target: human CYP19A1, CYP19A1 (gene 1588) (UniProt P11511)
# Assay: NVS_ADME_hCYP19A1: NovaScreen (NVS) CYP450-related Enzyme Activity (ADME) Assay for human CYP19A1 (AID 2283098; active means hit-call score of the fitted dose curve at least 0.9, where 1 is the maximum;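 on AC50: potency for inhibitors seen as loss of fluorescent enzyme signal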)
# Settings: not given
# Procedure, shortened: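 Compounds were first screened at 10 uM in duplicate against purified enzyme, with a fluorogenic substrate and fluorescence intensity detection after 0.5 h. Inhibition appears as reduced signal against acetonitrile control.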
# Chain of human CYP19A1, CYP19A1 (gene 1588) (P11511 whole entry, looked up): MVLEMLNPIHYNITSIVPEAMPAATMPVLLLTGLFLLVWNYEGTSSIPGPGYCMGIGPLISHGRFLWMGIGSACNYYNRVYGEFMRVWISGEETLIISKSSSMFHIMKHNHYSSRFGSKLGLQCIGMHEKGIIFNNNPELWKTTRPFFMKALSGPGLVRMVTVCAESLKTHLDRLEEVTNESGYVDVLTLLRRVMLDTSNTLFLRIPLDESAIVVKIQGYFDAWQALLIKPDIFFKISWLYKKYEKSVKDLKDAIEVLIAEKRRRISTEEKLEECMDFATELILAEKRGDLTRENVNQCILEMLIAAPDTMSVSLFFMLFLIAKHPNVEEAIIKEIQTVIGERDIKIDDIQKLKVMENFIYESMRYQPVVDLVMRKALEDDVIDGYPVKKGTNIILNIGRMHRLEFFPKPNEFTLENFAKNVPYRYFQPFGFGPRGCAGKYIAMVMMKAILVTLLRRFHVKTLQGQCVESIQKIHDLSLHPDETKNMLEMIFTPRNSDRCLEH
SMILES,outcome,AC50
COCC(=O)N(c1c(C)cccc1C)C(C)C(=O)OC (centres undefined),inactive,–
CCCCC(C#N)(Cn1cncn1)c1ccc(Cl)cc1 (centres undefined),–,0.789 µM (active)
CC1(C)C(C=C(Cl)Cl)C1C(=O)OC(C#N)c1cccc(Oc2ccccc2)c1 (centres undefined),inactive,–
N#CN=C1SCCN1Cc1ccc(Cl)nc1,–,0.933 µM (active)
CC(C)NC(=O)N1CC(=O)N(c2cc(Cl)cc(Cl)c2)C1=O,inactive,–
CCN(CC)c1nc(C)cc(OP(=S)(OC)OC)n1,inactive,–
COP(=S)(OC)Oc1ccc([N+](=O)[O-])c(C)c1,inactive,–
CC(C)Oc1cccc(NC(=O)c2ccccc2C(F)(F)F)c1,inactive,–

# Biological target: human CYP1A1, CYP1A1 (gene 1543) (UniProt P04798)
# Assay: NVS_ADME_hCYP1A1: NovaScreen (NVS) CYP450-related Enzyme Activity (ADME) Assay for human CYP1A1 (AID 2283100; active means hit-call score of the fitted dose curve at least 0.9, where 1 is the maximum)
# Settings: not given
# Method: NVS_ADME_hCYP1A1 is a biochemical, single-readout assay that uses extracted gene-proteins in a cell-free assay. Measurements were taken 1 hour after chemical dosing in a 96-well plate.NVS_ADME_hCYP1A1 is one of one assay component(s) measured or calculated from the NVS_ADME_hCYP1A1 assay. It is designed to make measurements of enzyme activity, a form of enzyme reporter, as detected with fluorescence intensity signals by Fluorescence technology.Data from the assay component NVS_ADME_hCYP1A1 was analyzed into 1 assay endpoint. This assay endpoint, NVS_ADME_hCYP1A1, was analyzed in the positive analysis fitting direction relative to Acetonitrile as the negative control and baseline of activity. Using a type of enzyme reporter, loss-of-signal activity can be used to understand changes in the enzymatic activity as they relate to the gene CYP1A1. Furthermore, this assay endpoint can be referred to as a primary readout, because this assay has produced multiple assay endpoints where this one serves a enzymatic activity function. To generalize the intended target to other relatable targets, this assay endpoint is annotated to the cyp intended target family, where the subfamily is xenobiotic metabolism.
# Binding assays used specific radioligands (tritiated, iodinated) with non-radioactive competitive displacement ligands in agonist or antagonist protocols (as indicated) and various reference compounds and inhibitors to titrate specific binding to receptors and transporters. Most enzyme assays (CYPs, kinases, phosphatases, proteases, HDACs) used recombinant protein and specific substrates (fluorescence mostly, some colorimetric and radioactive) and inhibitors, followed by a biochemical separation of substrate and product. All assays for the biochemical HTS were initially run in duplicate at a single concentration (10 uM for CYP450 assays and 25 uM for all others). Assay-chemical combinations meeting a pre-defined threshold (e.g., 30% inhibition and other criteria defined below) were then run in singleton concentration-response format with maximum concentration of 20 uM for CYPs and 50 uM for all others. Each assay was run with positive and negative controls, and concurrent controls on every plate. The follow-up (secondary) screen tested active chemical-pairs in concentration series, as well as a few additional assays not tested in the primary screen, some selected negative inactives, and several cases re-run in the concentration series for confirmatory purposes.
# Chain of human CYP1A1, CYP1A1 (gene 1543) (P04798 whole entry, looked up): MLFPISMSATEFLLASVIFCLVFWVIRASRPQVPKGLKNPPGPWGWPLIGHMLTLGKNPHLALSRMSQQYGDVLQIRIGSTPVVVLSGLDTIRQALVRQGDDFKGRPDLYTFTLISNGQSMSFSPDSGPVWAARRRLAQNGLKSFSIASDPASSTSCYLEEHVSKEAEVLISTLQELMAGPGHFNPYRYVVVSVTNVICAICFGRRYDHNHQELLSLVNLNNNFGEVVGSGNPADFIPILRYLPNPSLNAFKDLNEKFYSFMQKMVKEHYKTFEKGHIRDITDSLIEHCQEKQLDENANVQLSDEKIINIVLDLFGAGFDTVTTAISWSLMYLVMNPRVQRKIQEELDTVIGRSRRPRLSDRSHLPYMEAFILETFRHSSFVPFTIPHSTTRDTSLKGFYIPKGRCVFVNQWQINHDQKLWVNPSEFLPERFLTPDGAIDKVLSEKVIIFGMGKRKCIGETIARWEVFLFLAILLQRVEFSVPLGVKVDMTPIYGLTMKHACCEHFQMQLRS
row,SMILES,AC50
1,CCCCC(C#N)(Cn1cncn1)c1ccc(Cl)cc1 (centres undefined),10.4 µM (active)
2,CC1(C)CCC(=Cc2ccc(Cl)cc2)C1(O)Cn1cncn1 (centres undefined),0.908 µM (active)
3,CCOP(=O)(OCC)Oc1nc(Cl)c(Cl)cc1Cl,7.46 µM (active)
4,CC(C)NC(=O)N1CC(=O)N(c2cc(Cl)cc(Cl)c2)C1=O,5.48 µM (active)
5,CCNP(=S)(OC)O/C(C)=C/C(=O)OC(C)C (centres undefined),2.43 µM (active)
